The entries come from a sample that favours hits as a whole.
C diff HTS: C. difficile growth inhibitors, primary screen, HTS; Clostridium difficile clinical isolate growth, OD600, 24 h; active compounds read low; growth activity, negative = inhibition, % at 16 µg/mL (by protocol); actives 0.25% (n = 86,000);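 active = mean growth activity at or below -80% and every replicate also at or below -80%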;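 also: 0% = DMSO wells and -100% = levofloxacin 16 µg/mL wells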
* = called active by the depositor; ! = repeats disagree.

SMILES	C diff HTS
O=C(Nc1ccc(C(F)(F)F)cc1)N1C[C@@H]2N[C@H](C1)C2c1ccc(-c2cccc(F)c2)cc1 (stereo partly specified)	-99*
O=C(c1ccccc1)N1CC[C@@H]2[C@@H](CO)Nc3ccc(C#Cc4ccccc4F)cc3[C@@H]21	91
CCC(=O)N1CC(=O)N2[C@@H](CO)[C@@H](c3ccc(C#Cc4cccc(F)c4)cc3)[C@@H]2C1	1
CC(C)CC#Cc1ccc([C@@H]2[C@@H](CO)N3CCCCN(C(=O)Nc4ccccc4)C[C@@H]23)cc1	55
CC(C)C#Cc1ccc2c(c1)O[C@@H](CN(C)C(=O)CN(C)C)[C@@H](C)CN([C@@H](C)CO)S2(=O)=O	-5
C[C@H](CO)N1C[C@H](C)[C@H](CN(C)Cc2ccc(C(=O)Nc3ccccc3N)cc2)Oc2ccc(NC(=O)Cn3cnnn3)cc2C1=O	-1
COc1ccc(NC(=O)N(C)C[C@@H]2Oc3ncc(C#C[C@@H](C)O)cc3C(=O)N([C@@H](C)CO)C[C@@H]2C)cc1	4
COc1cccc(S(=O)(=O)N2[C@@H]3CNC[C@H]2C3c2ccc(-c3ccccc3F)cc2)c1 (stereo partly specified)	51
O=C(Nc1cccc(F)c1)N1CCCCN2[C@H](CO)[C@H](c3ccc(-c4ccncc4)cc3)[C@@H]2C1	2
CC(C)CC#Cc1ccc([C@H]2[C@H]3CN(C(=O)Nc4ccccc4)CCCCN3[C@H]2CO)cc1	30
COc1ccccc1C#Cc1ccc2c(c1)[C@@H]1[C@@H](CCN1C(=O)c1ccncc1)[C@H](CO)N2	12
CCCNC(=O)C[C@@H]1CC[C@@H]2[C@H](COC[C@H](O)CN2C(=O)Nc2ccc(Cl)c(Cl)c2)O1	-102*!
C[C@H]1CN([C@@H](C)CO)C(=O)c2cc(-c3cccnc3)cnc2O[C@@H]1CN(C)C(=O)C1CCOCC1	-3
C[C@H]1CN([C@@H](C)CO)C(=O)c2cc(NS(C)(=O)=O)ccc2O[C@@H]1CN(C)CC1CC1	-1
C[C@H](CO)N1C[C@H](C)[C@@H](CN(C)Cc2ccc(C(F)(F)F)cc2)Oc2c(NC(=O)Nc3ccc(C(F)(F)F)cc3)cccc2C1=O	34
CO[C@H]1CN(C)C(=O)c2ccc(NC(=O)Nc3cc(Cl)cc(Cl)c3)cc2OC[C@H](C)NC[C@@H]1C	71
N#Cc1ccc(-c2ccc3c(c2)[C@H]2[C@H](CCN2C(=O)c2ccncc2)[C@H](CO)N3)cc1	-80*
O=C(Nc1cc(F)ccc1F)N1CCCCN2[C@@H](CO)[C@@H](c3ccc(C4=CCCCC4)cc3)[C@@H]2C1	-95*
CC(C)C#Cc1ccc([C@H]2[C@@H](CO)N3CCCCN(C(=O)Nc4ccccc4)C[C@@H]23)cc1	-11
C[C@H](CO)N1C[C@H](C)[C@@H](CN(C)C(=O)c2ccncc2)OCc2ccccc2-c2c(n(C)c3ccccc23)C1=O	-1
CCC(=O)Nc1ccc2c(c1)OC[C@@H](C)N(C(=O)c1ccccn1)C[C@H](C)[C@H](OC)CN(C)C2=O	-3
COc1ccc(C#Cc2ccc([C@@H]3[C@H]4CN(Cc5ccccc5F)CCCCN4[C@H]3CO)cc2)cc1	-94*
C[C@@H]1CN([C@@H](C)CO)C(=O)c2cccc(NC(=O)Nc3ccc(C(F)(F)F)cc3)c2O[C@@H]1CN(C)Cc1ccccc1	-98*
O=C(c1ccc(F)cc1)N1C[C@@H]2N[C@H](C1)C2c1ccc(/C=C/c2ccccc2)cc1 (stereo partly specified)	-99*!
Cc1ccc(-c2ccc([C@H]3[C@@H](CO)N4CCCCN(C(=O)Nc5cccc(F)c5)C[C@H]34)cc2)cc1	-96*
SMILES	C diff HTS
CCNC(=O)C[C@@H]1CC[C@@H]2[C@H](COC[C@H](O)CN2C(=O)Nc2ccc(C(F)(F)F)cc2)O1	-97*!
CO[C@@H]1CN(C)C(=O)c2ccc(NC(=O)Nc3ccccc3)cc2OC[C@H](C)NC[C@@H]1C	-1
O=C(C[C@@H]1CC[C@@H]2[C@H](COC[C@H](O)CN2C(=O)Nc2ccc(Cl)c(Cl)c2)O1)NCc1ccc(Cl)cc1	-61
COc1cccc(CN2C[C@@H]3N[C@H](C2)C3c2ccc(-c3ccccc3F)cc2)c1 (stereo partly specified)	-94*
O=C(Nc1cc(F)ccc1F)N1CCCCN2[C@H](CO)[C@H](c3ccc(C4=CCCCC4)cc3)[C@@H]2C1	-9
CNC(=O)C[C@@H]1CC[C@@H]2[C@H](COC[C@@H](O)CN2C(=O)Nc2ccc(Cl)c(Cl)c2)O1	-16
COc1ccc2c3c(n(C)c2c1)[C@@H](CO)N(CC1CCOCC1)CC31CN(C(=O)Nc2ccccc2)C1	-5
O=C(Nc1ccccc1F)N1C[C@@H]2N[C@H](C1)C2c1ccc(/C=C/c2ccccc2)cc1 (stereo partly specified)	-97*!
COc1ccc(S(=O)(=O)N(C)C[C@H]2Oc3c(NS(=O)(=O)c4ccccc4)cccc3C(=O)N([C@@H](C)CO)C[C@H]2C)cc1	-17
C/C=C/c1ccc2c(c1)O[C@H](CN(C)C(=O)NC1CCCCC1)[C@H](C)CN([C@@H](C)CO)S2(=O)=O	6
CN(C)CC#Cc1ccc([C@H]2[C@@H](CO)N3C(=O)CN(C(=O)c4ccc(F)cc4)C[C@H]23)cc1	-7
COc1ccc(C#Cc2ccc([C@@H]3[C@H](CO)N4CCCCN(C(=O)Nc5ccc(F)cc5)C[C@@H]34)cc2)cc1	-93*
CN1C[C@H]2[C@@H](c3ccccc31)[C@@H](CO)N2C(=O)c1ccccn1	-7
COc1ccccc1NC(=O)N1C[C@@H]2N[C@H](C1)C2c1ccc(-c2cccc(C#N)c2)cc1 (stereo partly specified)	3
C[C@@H]1CN([C@H](C)CO)C(=O)c2c(c3ccccc3n2C)-c2ccccc2CO[C@H]1CN(C)Cc1cccc(F)c1	9
CC(=O)N(C)C[C@H]1Oc2ncc(C#Cc3cccnc3)cc2C(=O)N([C@H](C)CO)C[C@@H]1C	11
CC(C)(O)C#Cc1ccc([C@@H]2[C@@H](CO)N3CCCCN(Cc4ccccc4F)C[C@@H]23)cc1	6
CNC(=O)C[C@@H]1CC[C@H]2[C@@H](COC[C@@H](O)CN2C(=O)Nc2ccc(Cl)c(Cl)c2)O1	-12
C[C@H](CO)N1C[C@H](C)[C@H](CN(C)S(=O)(=O)c2ccccc2)Oc2ccc(NC(=O)Nc3ccc(C(F)(F)F)cc3)cc2CC1=O	-1
Cc1ccccc1-c1ccc([C@@H]2[C@@H](CO)N3CCCCN(C(=O)Nc4ccc(F)cc4)C[C@@H]23)cc1	54
C/C=C/c1ccc(C2[C@@H]3CN(C(=O)Nc4ccc(C(F)(F)F)cc4)C[C@H]2N3)cc1 (stereo partly specified)	0
COc1ccc2c3c([nH]c2c1)[C@@H](CO)N(C(=O)Nc1ccc(F)cc1)CC31CCN(Cc2nccs2)CC1	-2
C/C=C/c1ccc(C2[C@@H]3CN(C(=O)c4ccc5c(c4)OCO5)C[C@H]2N3)cc1 (stereo partly specified)	-5
N#Cc1ccc(-c2ccc3c(c2)[C@@H]2[C@@H](CCN2Cc2cncnc2)[C@@H](CO)N3)cc1	-13
C[C@H](CO)N1C[C@H](C)[C@H](CN(C)C(=O)c2ccc3c(c2)OCO3)Oc2cc(-c3cccnc3)ccc2S1(=O)=O	1
c1ncc(-c2ccc(C3[C@@H]4CN(Cc5ccc6c(c5)OCO6)C[C@H]3N4)cc2)cn1 (stereo partly specified)	-3
C/C=C/c1ccc(C2[C@H]3CNC[C@@H]2N3C(=O)Nc2cccc(Cl)c2)cc1 (stereo partly specified)	46
